Values joined by “and” are separate entries in the source; they are usually repeats but may differ in a detail not shown here. Equal values may be shown once. Screen size: about 16,000 compounds; about 5,700 (36%) were called active. Roughly 24% stayed inconclusive and do not appear here. Calls follow the shape of the dose curve; as a rule, active = well fitted curve in the direction sought with a large enough effect; inconclusive = small, poorly fitted or top-dose-only effect, or effect the other way; inactive = no such curve, though single readings can be large or run the other way. The list shows a part of the results. Some compounds were tested as several samples or in several runs, with calls that do not always agree.
Target: Cytochrome P450 1A2 (Homo sapiens) (UniProt P05177)
Sequence (P05177 whole entry, looked up): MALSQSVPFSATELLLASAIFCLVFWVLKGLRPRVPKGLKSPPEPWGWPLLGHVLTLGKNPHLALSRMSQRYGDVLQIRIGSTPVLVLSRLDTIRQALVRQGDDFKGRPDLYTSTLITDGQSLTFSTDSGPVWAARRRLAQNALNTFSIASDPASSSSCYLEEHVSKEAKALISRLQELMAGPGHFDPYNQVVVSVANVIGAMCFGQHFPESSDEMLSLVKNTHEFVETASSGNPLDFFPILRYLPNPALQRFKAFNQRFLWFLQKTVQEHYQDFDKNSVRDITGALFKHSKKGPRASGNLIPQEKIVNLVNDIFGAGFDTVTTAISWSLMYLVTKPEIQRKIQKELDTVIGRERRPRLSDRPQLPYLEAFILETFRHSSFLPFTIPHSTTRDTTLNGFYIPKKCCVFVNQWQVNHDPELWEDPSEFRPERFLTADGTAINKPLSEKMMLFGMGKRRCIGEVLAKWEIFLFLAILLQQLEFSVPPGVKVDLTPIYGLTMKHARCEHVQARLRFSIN
Test: Cytochrome panel assay with activity outcomes
Conditions: recombinant CYP, pro-luciferin dealkylation, luminescence, p450-cyp1a2; series mostly up to 57.1 µM; activity, negative = inhibition: at the top concentration
% is scaled to controls: 0 for no effect and ±100 for the full control effect.

SMILES	activity, negative = inhibition	AC50
CN1CCN(c2cc(-c3ccccc3C(F)(F)F)ncn2)CC1	–	12.6 µM (active)
Cc1ccc(C(=O)Nc2nc3ccccc3n3nnnc23)cc1	–	2.51 µM (active)
COc1ncc2nc(-c3ccc(Cl)cc3)c(=O)n(-c3ccccc3)c2n1	–	1.58 µM (active)
COc1ccc(NC(=O)CCNS(=O)(=O)c2ccc3c(c2)c(=O)n(C)c(=O)n3C)cc1	7.33% (inactive)	–
c1ccc2c(NC3CC3)nc(-c3ccoc3)nc2c1	–	0.316 µM (active)
COc1ccc(NC(=O)N2CC[C@@]3(CCCN(C(=O)c4csnn4)C3)C2)cc1	-8.96% (inactive)	–
CCCC/C=C/C(NC(=O)c1cccs1)c1ccccc1 (centres undefined)	–	1.58 µM (active)
Cc1ccc(NC(=O)C2(NC(=O)c3cccc(N4C(=O)CSC4c4ccccc4)c3)CCCCC2)cc1 (centres undefined)	-7.8% (inactive)	–
CSc1nnc(-c2sccc2OCc2ccccc2)n1C	–	7.08 µM (active)
CC1CCC(C(=O)O)([C@H](Br)C(=O)O)CC1 (some centres undefined)	-8.77% [at 11.4 µM] (inactive)	–
O=C(NC(=S)Nc1ccc(Br)cn1)c1cncc(Br)c1	–	0.282 µM (active)
C[C@H](N=C(NC#N)Nc1ccncc1)C(C)(C)C	–	inactive and 15.8 µM (active)
COc1cccc([C@H](O)Cn2cc(-c3cccc(CON=C(C)C)c3)nn2)c1	-3.64% [at 11.4 µM] (inactive)	–
CC(C)CO/N=C1/C[C@@H](O)[C@@H](O)[C@@H]2[C@H]3C(=O)N(c4ccc(F)cc4F)C(=O)[C@@H]3CC[C@H]12	0.352% [at 11.4 µM] (inactive)	–
Clc1ccc(-c2nc3ncccn3c2Nc2ccc3c(c2)OCCO3)cc1	–	6.31 µM (active)
CCOc1c2ccc(C(=O)NCc3ccc(OC(F)(F)F)cc3)cc2nn1C	–	2.82 µM (active)
C/C(=N\NC(=O)c1cccc(Cl)c1)c1cccc(NC(=O)C(C)C)c1	–	5.01 µM (active)
O=c1cc(O)cc(/C=C\c2ccc(O)c(O)c2)o1	-7.95% (inactive)	–
Cc1cc(Cc2c(C)c(C)c(Cc3cc(C)cc(C(C)(C)C)c3O)c(C)c2C)c(O)c(C(C)(C)C)c1	4.96% [at 2.29 µM] (inactive)	–
N#Cc1cccc(-c2nccc(NCc3cccnc3)n2)c1	–	0.251 µM (active)
Cc1nonc1NC(=O)OCCN1CCOC1=O	-12.4% (inactive)	–
CCN1C(=O)[C@H]2[C@H]3[C@H](O)[C@H](O)C/C(=N/O[C@@H](C)c4cn([C@H](CO)Cc5ccccc5)nn4)[C@@H]3CC[C@@H]2C1=O	-6.67% [at 11.4 µM] (inactive) and -6.23% [at 11.4 µM] (inactive)	–

SMILES	activity, negative = inhibition	AC50
O=C(COc1ccccc1)Nc1cc(C(F)(F)F)ccc1N1CCCC1	–	2 µM (active)
CCCSc1nnc(CSc2nc3nc(C)cc(C)n3n2)o1	0.494% (inactive)	–
NC(=O)c1ccc[n+](CC(=O)OCCC23CC4CC(CC(C4)C2)C3)c1	2.04% (inactive)	–
C=CCNc1sc(C(=O)c2ccc(C)cc2)c(N)c1C#N	–	1.78 µM (active)
Cc1noc(C)c1-c1cc(N(C)Cc2ccco2)ncn1	–	3.16 µM (active)
COc1ccc(/C=N/OCc2nc3c4c(ncn3n2)Oc2ccc3ccccc3c2C4c2ccccc2)cc1 (centres undefined)	-15% (inactive)	–
CCCC[C@@H]1CN2[C@H](c3ccc(Br)cc3)[C@@H](C)CC[C@H]2C(=O)O1	-6.09% [at 11.4 µM] (inactive)	–
C[C@@H]1CCC[C@H](C)N1	0.154% [at 25.6 µM] (inactive)	–
CC(=O)Nc1ccc(OCC(O)Cn2c3ccccc3c3ccccc32)c(C)c1 (centres undefined)	–	2.82 µM (active)
O=C(Nc1ncn[nH]1)c1ccc([N+](=O)[O-])cc1[N+](=O)[O-]	-24% (inactive)	–
O=C(Cn1cnc2ccccc2c1=O)Nc1nnc(SCc2ccccc2)s1	-19.6% (inactive)	–
Cc1cc(N)ccc1NC(=O)c1ccccc1	–	3.16 µM (active)
Cc1[nH]n(C(C)(C)C)c(=O)c1Sc1ccc(Cl)cc1	-0.437% (inactive)	–
Cc1nc(N/N=C/c2ccccc2)nc(N(C)c2ccccc2)c1[N+](=O)[O-]	–	1.58 µM (active)
COc1ccccc1OCCN1C(=O)S/C(=C\c2ccco2)C1=O	–	14.1 µM (active)
CCN1C(=O)[C@H]2[C@H]3[C@H](O)[C@H](O)C/C(=N/NC(=O)OCc4ccccc4)[C@@H]3CC[C@@H]2C1=O	-2.34% [at 11.4 µM] (inactive)	–
COc1nc(N)nc2c1ncn2[C@@H]1C[C@H](O)[C@@H](CO)O1	-7.83% [at 11.4 µM] (inactive)	–
COc1ccc(N2CCN(S(=O)(=O)c3ccc4c(c3)CCCC4)CC2)c([N+](=O)[O-])c1	-18.7% (inactive)	–
CCOc1ccc(C(C)=O)cc1N1C(=O)C2C(C1=O)C1C=CC2C12CC2 (centres undefined)	-21.9% (inactive)	–
COC(=O)N1CCC[C@@]2(CCN(C(=O)Nc3cccc(C#N)c3)C2)C1	-19.3% (inactive)	–
Cc1[nH]c2ccccc2c1-c1cc(-c2cc(-c3c(C)[nH]c4ccccc34)on2)no1	–	0.398 µM (active)
CCOc1ccc2nc(NC(=O)c3ccc(S(=O)(=O)N4CCOCC4)cc3)sc2c1	-13.6% (inactive)	–

From PubChem BioAssay AID1851 (National Center for Advancing Translational Sciences (NCATS), 2009)
